# PubChem BioAssay AID1159580 (chemical genetic matrix, 2015)
# Out of some 5,500 compounds screened, about 2,000 (36%) were called active. Inconclusive results (about 18%) are left out. This is one part of the list. Values without a mark were called inactive. Cut-off read from the data, not from the text of the source: active = normalized growth mostly below about 0.91 (no sharp cut-off); inconclusive = no clear call, values can overlap the other calls; inactive = mostly above about 0.92.
# Test: chemical genetic growth profiling, strain panel (AID 1159580);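 note: tested at 20 µM; growth read once vehicle control cultures reached saturation at 30 °C; 1 = growth at the plate median or of vehicle wells; lower values mean less growth of the strain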
# Conditions: growth OD
structure (smiles),measurement,setting,value
C[C@@H]1C[C@@H]([C@H](O)CC2CC(=O)NC(=O)C2)C(=O)[C@@H](C)C1,normalized growth,"S. cerevisiae deletion strains, locus YJR075W, strain HOC1, active compounds read low",0.0698 (active)
same,normalized growth,"S. cerevisiae deletion strains, locus YKL009W, strain mrt4, active compounds read low",0.0696 (active)
same,normalized growth,"S. cerevisiae deletion strains, locus YKL068W, active compounds read low",0.0541 (active)
same,normalized growth,"S. cerevisiae deletion strains, locus YKL085W, strain MDH1 (second series), active compounds read low",0.0512 (active)
same,normalized growth,"S. cerevisiae deletion strains, locus YKL085W, strain MDH1, active compounds read low",0.0512 (active)
same,normalized growth,"S. cerevisiae deletion strains, locus YKL160W, strain elf1, active compounds read low",0.0661 (active)
same,normalized growth,"S. cerevisiae deletion strains, locus YKL190W, strain CNB1, active compounds read low",0.0498 (active)
same,normalized growth,"S. cerevisiae deletion strains, locus YKR001C, strain vps1, active compounds read low",0.0635 (active)
same,normalized growth,"S. cerevisiae deletion strains, locus YKR026C, strain gcn3, active compounds read low",0.0607 (active)
same,normalized growth,"S. cerevisiae deletion strains, locus YKR091W, strain srl3, active compounds read low",0.0583 (active)
same,normalized growth,"S. cerevisiae deletion strains, locus YLL001W, strain dnm1, active compounds read low",0.0597 (active)
same,normalized growth,"S. cerevisiae deletion strains, locus YLL026W, active compounds read low",0.0551 (active)
same,normalized growth,"S. cerevisiae deletion strains, locus YLL041C, strain sdh2, active compounds read low",0.0553 (active)
same,normalized growth,"S. cerevisiae deletion strains, locus YLR027C, strain aat2, active compounds read low",0.0609 (active)
same,normalized growth,"S. cerevisiae deletion strains, locus YLR039C, strain RIC1, active compounds read low",0.0922 (active)
same,normalized growth,"S. cerevisiae deletion strains, locus YLR058C, strain SHM2, active compounds read low",0.041 (active)
same,normalized growth,"S. cerevisiae deletion strains, locus YLR102C, strain apc9, active compounds read low",0.0592 (active)
same,normalized growth,"S. cerevisiae deletion strains, locus YLR113W, strain HOG1, active compounds read low",0.12 (active)
same,normalized growth,"S. cerevisiae deletion strains, locus YLR221C, strain rsa3, active compounds read low",0.0588 (active)
same,normalized growth,"S. cerevisiae deletion strains, locus YLR258W, strain gsy2, active compounds read low",0.0568 (active)
same,normalized growth,"S. cerevisiae deletion strains, locus YLR262C, strain YPT6 (second series), active compounds read low",0.0723 (active)
same,normalized growth,"S. cerevisiae deletion strains, locus YLR262C, strain YPT6, active compounds read low",0.108 (active)
same,normalized growth,"S. cerevisiae deletion strains, locus YLR268W, strain sec22, active compounds read low",0.0667 (active)
same,normalized growth,"S. cerevisiae deletion strains, locus YLR320W, strain mms22, active compounds read low",0.0766 (active)
same,normalized growth,"S. cerevisiae deletion strains, locus YLR330W, strain CHS5, active compounds read low",0.0515 (active)
same,normalized growth,"S. cerevisiae deletion strains, locus YLR342W, strain FKS1 (second series), active compounds read low",0.0688 (active)
same,normalized growth,"S. cerevisiae deletion strains, locus YLR342W, strain FKS1, active compounds read low",0.0659 (active)
same,normalized growth,"S. cerevisiae deletion strains, locus YLR357W, strain rsc2, active compounds read low",0.119 (active)
same,normalized growth,"S. cerevisiae deletion strains, locus YLR370C, strain arc18, active compounds read low",0.0598 (active)
same,normalized growth,"S. cerevisiae deletion strains, locus YLR371W, strain rom2, active compounds read low",0.0594 (active)
same,normalized growth,"S. cerevisiae deletion strains, locus YLR384C, strain iki3, active compounds read low",0.0596 (active)
same,normalized growth,"S. cerevisiae deletion strains, locus YLR418C, strain cdc73, active compounds read low",0.0977 (active)
same,normalized growth,"S. cerevisiae deletion strains, locus YML016C, strain PPZ1, active compounds read low",0.055 (active)
same,normalized growth,"S. cerevisiae deletion strains, locus YML032C, strain rad52, active compounds read low",0.0671 (active)
same,normalized growth,"S. cerevisiae deletion strains, locus YML120C, strain ndi1, active compounds read low",0.0554 (active)
same,normalized growth,"S. cerevisiae deletion strains, locus YML124C, strain tub3, active compounds read low",0.0568 (active)
same,normalized growth,"S. cerevisiae deletion strains, locus YMR058W, strain fet3, active compounds read low",0.0596 (active)
same,normalized growth,"S. cerevisiae deletion strains, locus YMR078C, strain ctf18, active compounds read low",0.0691 (active)
same,normalized growth,"S. cerevisiae deletion strains, locus YMR125W, strain sto1, active compounds read low",0.0765 (active)
same,normalized growth,"S. cerevisiae deletion strains, locus YMR129W, active compounds read low",0.0549 (active)
same,normalized growth,"S. cerevisiae deletion strains, locus YMR205C, strain PFK2, active compounds read low",0.0823 (active)
same,normalized growth,"S. cerevisiae deletion strains, locus YMR223W, strain ubp8, active compounds read low",0.065 (active)
same,normalized growth,"S. cerevisiae deletion strains, locus YMR231W, strain pep5, active compounds read low",0.0689 (active)
same,normalized growth,"S. cerevisiae deletion strains, locus YMR263W, strain SAP30, active compounds read low",0.0637 (active)
same,normalized growth,"S. cerevisiae deletion strains, locus YMR307W, strain GAS1, active compounds read low",0.121 (active)
same,normalized growth,"S. cerevisiae deletion strains, locus YNL067W, strain RPL9B, active compounds read low",0.0574 (active)
same,normalized growth,"S. cerevisiae deletion strains, locus YNL071W, strain lat1, active compounds read low",0.0587 (active)
same,normalized growth,"S. cerevisiae deletion strains, locus YNL128W, strain TEP1, active compounds read low",0.0594 (active)
same,normalized growth,"S. cerevisiae deletion strains, locus YNL153C, strain GIM3, active compounds read low",0.0488 (active)
same,normalized growth,"S. cerevisiae deletion strains, locus YNL183C, strain NPR1, active compounds read low",-0.00319 (active)
same,normalized growth,"S. cerevisiae deletion strains, locus YNL209W, strain ssb2, active compounds read low",0.0566 (active)
same,normalized growth,"S. cerevisiae deletion strains, locus YNL233W, strain BNI4, active compounds read low",0.0543 (active)
same,normalized growth,"S. cerevisiae deletion strains, locus YNL248C, strain rpa49, active compounds read low",0.0754 (active)
same,normalized growth,"S. cerevisiae deletion strains, locus YNL250W, strain rad50, active compounds read low",0.0626 (active)
same,normalized growth,"S. cerevisiae deletion strains, locus YNL271C, strain bni1, active compounds read low",0.0609 (active)
same,normalized growth,"S. cerevisiae deletion strains, locus YNL298W, strain CLA4, active compounds read low",0.0597 (active)
same,normalized growth,"S. cerevisiae deletion strains, locus YNL307C, strain MCK1, active compounds read low",0.0682 (active)
same,normalized growth,"S. cerevisiae deletion strains, locus YNL322C, strain KRE1 (second series), active compounds read low",0.0709 (active)
same,normalized growth,"S. cerevisiae deletion strains, locus YNL322C, strain KRE1, active compounds read low",0.0498 (active)
same,normalized growth,"S. cerevisiae deletion strains, locus YNR049C, strain mso1, active compounds read low",0.0539 (active)
same,normalized growth,"S. cerevisiae deletion strains, locus YNR052C, strain pop2, active compounds read low",0.0603 (active)
same,normalized growth,"S. cerevisiae deletion strains, locus YOL006C, strain TOP1, active compounds read low",0.0855 (active)
same,normalized growth,"S. cerevisiae deletion strains, locus YOL012C, strain htz1",0.234
same,normalized growth,"S. cerevisiae deletion strains, locus YOL147C, strain pex11, active compounds read low",0.0565 (active)
same,normalized growth,"S. cerevisiae deletion strains, locus YOR001W, strain rrp6, active compounds read low",0.0676 (active)
same,normalized growth,"S. cerevisiae deletion strains, locus YOR061W, strain CKA2, active compounds read low",0.0412 (active)
same,normalized growth,"S. cerevisiae deletion strains, locus YOR069W, strain VPS5, active compounds read low",0.0494 (active)
same,normalized growth,"S. cerevisiae deletion strains, locus YOR070C, strain gyp1, active compounds read low",0.056 (active)
same,normalized growth,"S. cerevisiae deletion strains, locus YOR080W, strain dia2, active compounds read low",0.0619 (active)
same,normalized growth,"S. cerevisiae deletion strains, locus YOR083W, strain WHI5, active compounds read low",0.0654 (active)
same,normalized growth,"S. cerevisiae deletion strains, locus YOR106W, strain vam3, active compounds read low",0.0681 (active)
same,normalized growth,"S. cerevisiae deletion strains, locus YOR136W, strain idh2, active compounds read low",0.0689 (active)
same,normalized growth,"S. cerevisiae deletion strains, locus YOR144C, strain elg1, active compounds read low",0.0565 (active)
same,normalized growth,"S. cerevisiae deletion strains, locus YOR184W, strain ser1, active compounds read low",0.0727 (active)
same,normalized growth,"S. cerevisiae deletion strains, locus YOR231W, strain MKK1, active compounds read low",0.111 (active)
same,normalized growth,"S. cerevisiae deletion strains, locus YOR265W, strain rbl2, active compounds read low",0.0548 (active)
same,normalized growth,"S. cerevisiae deletion strains, locus YOR270C, strain vph1, active compounds read low",0.1 (active)
same,normalized growth,"S. cerevisiae deletion strains, locus YOR290C, strain snf2, active compounds read low",0.0637 (active)
same,normalized growth,"S. cerevisiae deletion strains, locus YOR316C, strain cot1, active compounds read low",0.0575 (active)
same,normalized growth,"S. cerevisiae deletion strains, locus YPL051W, strain arl3, active compounds read low",0.0621 (active)
same,normalized growth,"S. cerevisiae deletion strains, locus YPL055C, strain LGE1, active compounds read low",0.0743 (active)
same,normalized growth,"S. cerevisiae deletion strains, locus YPL078C, strain atp4, active compounds read low",0.0696 (active)
same,normalized growth,"S. cerevisiae deletion strains, locus YPL106C, strain sse1, active compounds read low",0.0938 (active)
same,normalized growth,"S. cerevisiae deletion strains, locus YPL240C, strain hsp82, active compounds read low",0.0556 (active)
same,normalized growth,"S. cerevisiae deletion strains, locus YPL241C, strain CIN2, active compounds read low",0.0514 (active)
same,normalized growth,"S. cerevisiae deletion strains, locus YPL256C, strain CLN2, active compounds read low",0.112 (active)
same,normalized growth,"S. cerevisiae deletion strains, locus YPR119W, strain clb2, active compounds read low",0.0611 (active)
same,normalized growth,"S. cerevisiae deletion strains, locus YPR141C, strain kar3, active compounds read low",0.0644 (active)
same,normalized growth,"S. cerevisiae deletion strains, locus YPR163C, strain tif3, active compounds read low",0.0667 (active)
same,normalized growth,"S. cerevisiae deletion strains, locus YPR167C, strain met16, active compounds read low",0.0591 (active)
same,normalized growth,"S. cerevisiae deletion strains, strain wtn01, active compounds read low",0.0603 (active)
same,normalized growth,"S. cerevisiae strains, strain wild type, active compounds read low",0.0494 (active)
